Measured values as given in PubChem BioAssay (NCATS).
Records with an inconclusive call do not appear. Active and inactive are the calls of the source. Unless noted, the call rests on the fitted dose curve; in most records, active means well fitted curve in the direction sought with a large enough effect; inconclusive means small, poorly fitted or top-dose-only effect, or another doubt; inactive means no such curve, though single readings can be large; an effect the other way counts as inactive or inconclusive.

Legend:
[1] = target: Lysosomal acid glucosylceramidase (Homo sapiens) (UniProt P04062); assay: Glucocerebrosidase-p2 (AID 348; in the data active means potency below about 10 µM; further: potency means the concentration at half of the fitted maximal effect); settings: purified GBA, blue fluorogenic substrate, 40 min
Outline: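 Compounds titrated from 0.6 nM upwards against 0.2 nM enzyme in pH 5.9 citric acid/KH2PO4, taurocholate, tween-20; blue fluorogenic substrate 80 uM, 40 min room temperature, stopped and read Ex 365/Em 440 for AC50.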

[2] = S16 Schwann cell viability assay (CellTiter-Glo assay) (AID 624031); settings: S16 rat Schwann cells viability, 24 h; series mostly up to 25.7 µM;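 further: cellular ATP luminescence as a viability measure; nearly all actives have a fitted effect of over 70% in size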
Outline: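 Native S16 rat Schwann cells in DMEM/10% FBS without phenol red were incubated overnight, then exposed to compounds for 24 h at 37 °C/5% CO2. Viability was read as ATP luminescence (CellTiter-Glo), normalized to no-cell wells and DMSO (0%).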

ATS189 = assay: qHTS profiling for inhibitors of Plasmodium falciparum proliferation (AID 504749); further: nearly all actives have a fitted effect of over 60% in size; further: potency means the concentration at half of the fitted maximal effect; settings: P. falciparum in erythrocytes, SYBR Green DNA, 72 h; series mostly up to 12.8 µM
Outline: (§1)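 P. falciparum-infected erythrocytes (0.3% parasitemia, 2.5% hematocrit final) were exposed to compounds for 72 h at 37 C in 5% CO2, then lysed with SYBR Green buffer overnight at room temperature; parasite DNA fluorescence was normalized to artemisinin and DMSO controls.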

CP185 = assay: as above; settings: P. falciparum in erythrocytes, SYBR Green DNA, 72 h; series mostly up to 12.8 µM
Outline: as §1

CP191 = assay: as above; settings: P. falciparum in erythrocytes, SYBR Green DNA, 72 h; series mostly up to 12.8 µM
Outline: as §1

CP201 = assay: as above; settings: P. falciparum in erythrocytes, SYBR Green DNA, 72 h; series mostly up to 12.8 µM
Outline: as §1

CP247 = assay: as above; settings: P. falciparum in erythrocytes, SYBR Green DNA, 72 h; series mostly up to 12.8 µM
Outline: as §1

CP250 = assay: as above; settings: P. falciparum in erythrocytes, SYBR Green DNA, 72 h; series mostly up to 12.8 µM
Outline: as §1

CP256 = assay: as above; settings: P. falciparum in erythrocytes, SYBR Green DNA, 72 h; series mostly up to 12.8 µM
Outline: as §1

CP262 = assay: as above; settings: P. falciparum in erythrocytes, SYBR Green DNA, 72 h; series mostly up to 12.8 µM
Outline: as §1

CP325 = assay: as above; settings: P. falciparum in erythrocytes, SYBR Green DNA, 72 h; series mostly up to 12.8 µM
Outline: as §1

CP329 = assay: as above; settings: P. falciparum in erythrocytes, SYBR Green DNA, 72 h; series mostly up to 12.8 µM
Outline: as §1

Dd2 = assay: as above; settings: P. falciparum in erythrocytes, SYBR Green DNA, 72 h; series mostly up to 12.8 µM
Outline: as §1

HB3 = assay: as above; settings: P. falciparum in erythrocytes, SYBR Green DNA, 72 h; series mostly up to 12.8 µM
Outline: as §1

JCK = assay: as above; settings: P. falciparum in erythrocytes, SYBR Green DNA, 72 h; series mostly up to 12.8 µM
Outline: as §1

N140 = assay: as above; settings: P. falciparum in erythrocytes, SYBR Green DNA, 72 h; series mostly up to 12.8 µM
Outline: as §1

PC15 = assay: as above; settings: P. falciparum in erythrocytes, SYBR Green DNA, 72 h; series mostly up to 12.8 µM
Outline: as §1

PC49 = assay: as above; settings: P. falciparum in erythrocytes, SYBR Green DNA, 72 h; series mostly up to 12.8 µM
Outline: as §1

SC27B = assay: as above; settings: P. falciparum in erythrocytes, SYBR Green DNA, 72 h; series mostly up to 12.8 µM
Outline: as §1

TAB113 = assay: as above; settings: P. falciparum in erythrocytes, SYBR Green DNA, 72 h; series mostly up to 12.8 µM
Outline: as §1

Measured: Potency

Lysosomal acid glucosylceramidase (Homo sapiens), sequence (P04062 whole entry, looked up): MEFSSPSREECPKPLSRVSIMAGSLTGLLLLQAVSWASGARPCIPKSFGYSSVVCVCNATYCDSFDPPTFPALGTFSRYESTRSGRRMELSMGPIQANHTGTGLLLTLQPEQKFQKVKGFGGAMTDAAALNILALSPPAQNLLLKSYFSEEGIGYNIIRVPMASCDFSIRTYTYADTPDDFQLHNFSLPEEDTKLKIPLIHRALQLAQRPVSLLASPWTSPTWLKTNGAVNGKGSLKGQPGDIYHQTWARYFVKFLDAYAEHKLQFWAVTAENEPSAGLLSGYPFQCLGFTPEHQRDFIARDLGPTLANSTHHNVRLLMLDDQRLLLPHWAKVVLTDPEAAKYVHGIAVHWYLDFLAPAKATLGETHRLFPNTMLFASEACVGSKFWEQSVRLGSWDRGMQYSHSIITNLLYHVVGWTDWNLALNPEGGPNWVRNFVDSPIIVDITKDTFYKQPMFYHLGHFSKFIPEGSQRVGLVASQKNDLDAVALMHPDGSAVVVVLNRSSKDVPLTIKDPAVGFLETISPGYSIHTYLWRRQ

O=C(c1cnccn1)N1CCC2(CCN(Cc3ccncc3)CC2)CC1
inactive: [1] > 11.4 µM

CN(C)Cc1ccccc1-c1ccc2ncnc(NC3CC3)c2c1
inactive: [1] > 11.4 µM

COc1ccc(C(=O)N2CCC3(CC2)CN(c2ccccn2)C3)cc1
inactive: [1] > 11.4 µM

O=C(Nc1ccccc1)N1CC[C@@]2(CCCN(C(=O)c3ccncc3)C2)C1
inactive: [1] > 11.4 µM

CC(C)NC(=O)N1CC[C@@]2(CCCN(C(=O)c3ccncc3)C2)C1
inactive: [1] > 11.4 µM

O=S(=O)(c1ccccc1)N1CCC2(CCN(c3ccncc3)CC2)CC1
inactive: [1] > 11.4 µM

O=c1c(CCc2ccccc2)nc2cnc(N3CCOCC3)nc2n1C[C@H]1CCCO1
inactive: [1] > 11.4 µM

Cc1cccc(CNc2ccnc(-c3cccc(NS(C)(=O)=O)c3)n2)c1
inactive: [1] > 11.4 µM

CN1CCN(c2nc(-c3cccc(NS(C)(=O)=O)c3)nc3ccccc23)CC1
inactive: [1] > 11.4 µM

N#Cc1ccc(CN2CCCC3(CCNCC3)C2)cc1
inactive: [1] > 11.4 µM

COc1ccc(NC(=O)N2CCC3(CC2)CCN(C(=O)c2cc(C(F)(F)F)cc(C(F)(F)F)c2)CC3)cc1
inactive: [1] > 11.4 µM

O=C(Oc1ccccc1)N1CCC2(CCCN(c3ccncc3)C2)CC1
inactive: [1] > 11.4 µM

COc1cccc(-c2nc(N3CCNCC3)c3ccccc3n2)c1
inactive: [1] > 11.4 µM

CN(C)C(=O)c1ccc(-c2ccc3ncnc(NCc4cccnc4)c3c2)cc1
inactive: [1] > 11.4 µM

COc1ccc(C(=O)N2CCC3(CCN(Cc4ccccc4)CC3)CC2)cc1
inactive: [1] > 11.4 µM

CN1CCN(c2ccnc(-c3ccccc3C(F)(F)F)n2)CC1
inactive: [1] > 11.4 µM

COc1cccc(Cn2c(=O)cnc3cnc(N4CCN(C)CC4)nc32)c1
inactive: [1] > 11.4 µM

COc1ccccc1CNc1ncncc1-c1ccc(N(C)C)cc1
inactive: [1] > 11.4 µM

COc1ccccc1CNc1ncnc2ccc(-c3ccc(N(C)C)cc3)cc12
inactive: [1] > 11.4 µM

c1ccc2c(N3CCNCC3)nc(-c3ccoc3)nc2c1
inactive: [1] > 11.4 µM

O=C(c1cccc(F)c1)N1CCC2(CCCN(C(c3ccccc3)c3ccccc3)C2)CC1
inactive: [1] > 11.4 µM

CC[C@@]12CCCN3CCc4c(n(c5ccccc45)C(=O)C1)[C@H]32
inactive: [1] > 11.4 µM | [2] | ATS189 | CP185 | CP191 | CP201 | CP247 | CP250 | CP256 | CP262 | CP325 | CP329 | Dd2 | HB3 | JCK | N140 | PC15 | PC49 | SC27B | TAB113

CN(C)C(=O)c1ccc(-c2nc(NCc3cccnc3)c3ccccc3n2)cc1
inactive: [1] > 11.4 µM

CN(C)Cc1ccccc1-c1cncnc1NCc1ccccc1
inactive: [1] > 11.4 µM

O=C(c1ccco1)N1CCC2(CC1)CCN(c1ccncc1)CC2
inactive: [1] > 11.4 µM

O=C(Nc1ccccc1)N1CCCC2(CCNCC2)C1
inactive: [1] > 11.4 µM

CO[C@]1(NC(=O)CSCC#N)C(=O)N2C(C(=O)O)=C(CSc3nnnn3C)CS[C@H]21
not listed: [1]
inactive: all other assays above

O=C(c1cc(C(F)(F)F)cc(C(F)(F)F)c1)N1CCC2(CCCN(c3ccncc3)C2)CC1
inactive: [1] > 11.4 µM

CCn1cc(C(=O)O)c(=O)c2cc(F)c(N3CCN[C@@H](C)C3)c(F)c21
not listed: [1] | CP325 | JCK | TAB113
inactive: all other assays above

CO/N=C(\C(=O)N[C@@H]1C(=O)N2C(C(=O)O)=C(COC(C)=O)CS[C@@H]12)c1csc(N)n1
not listed: [1]
inactive: all other assays above

C[C@@H]1c2cccc(O)c2C(O)=C2C(=O)[C@@]3(O)C(O)=C(C(N)=O)C(=O)[C@@H](N(C)C)[C@@H]3[C@@H](O)[C@@H]21
active: Dd2 3.98 µM
not listed: [1] | ATS189 | CP185 | CP256 | CP325 | HB3 | SC27B | TAB113
inactive: all other assays above

COc1ccc(-c2nc3cnc(N4CCNCC4)nc3n(C3CC3)c2=O)cc1
inactive: [1] > 11.4 µM

CN1CCN(c2ncc3nc(-c4ccccc4)c(=O)n(CCC#N)c3n2)CC1
inactive: [1] > 11.4 µM

Cn1c(=O)c(-c2ccccc2)nc2cnc(N3CCNCC3)nc21
inactive: [1] > 11.4 µM

N#CCCn1c(=O)c(CCc2ccccc2)nc2cnc(N3CCOCC3)nc21
inactive: [1] > 11.4 µM

N[C@@H](CO)C(=O)NNCc1ccc(O)c(O)c1O
not listed: [1] | [2]
inactive: all other assays above

Cc1cccc(CNc2ncnc3ccc(-c4cccc(NS(C)(=O)=O)c4)cc23)c1
inactive: [1] > 11.4 µM

O=c1c(-c2cc(F)cc(F)c2)nc2cnc(Oc3ccccc3)nc2n1C[C@H]1CCCO1
inactive: [1] > 11.4 µM

O=C(C1CCCCC1)N1CC(=O)N2CCc3ccccc3[C@@H]2C1
inactive: [2]

O=C(c1ccccc1)c1ccc2n1CC[C@H]2C(=O)O
not listed: [1]
inactive: all other assays above

COc1ccccc1CN1CC[C@@]2(CCCN(C(=O)c3ccco3)C2)C1
inactive: [1] > 11.4 µM

CCCN[C@@H](C)C(=O)Nc1ccccc1C
not listed: [1]
inactive: all other assays above

O=c1c(-c2cccs2)nc2cnc(Oc3cccc(Cl)c3)nc2n1C1CC1
inactive: [1] > 11.4 µM

CCNc1ncc2nc(-c3ccc(OC)cc3)c(=O)n(Cc3cccc(OC)c3)c2n1
inactive: [1] > 11.4 µM

C[C@@H](CCc1ccccc1)NC[C@H](O)c1ccc(O)c(C(N)=O)c1
not listed: [1] | HB3
inactive: all other assays above
